Calls of active or inactive are those of the source.

The results in this text go back to PubChem BioAssay.

Experiment [1] concerns Plasmodium falciparum Sir2 (PF13_0152, Sir2A). The experiment in a line: Plasmodium falciparum Sir2A binding compounds – biochemical, small-molecule microarray, 635 nm fluorescence, primary screen (AID 1098).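 Further: score merges spot fluorescence intensity with its signal-to-noise ratio.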 As to conditions: fluorescence 635 nm, higher = more signal.
A short description of experiment [2]: probe aDKK1 binding to arrayed compounds – biochemical, biotinylated probe, 635/667 nm fluorescence, primary screen (AID 1099).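 Further: score merges 667nm spot fluorescence with signal to noise across triplicate slides.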 As to conditions: small-molecule microarray, higher = more signal.
Experiment [3] can be described thus: probe aCHRDL2 binding to arrayed compounds – biochemical, biotinylated probe, 635/667 nm fluorescence, primary screen (AID 1100). As to conditions: small-molecule microarray, higher = more signal.
Experiment [4] is described as follows: change in splice reporter luminescence, either direction, cell-based, HEK293, spliceosome inhibition project, primary screen (AID 1101).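 Further: HEK293 cells carrying a splicing-competent luciferase reporter gene; test concentration not given here.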 As to conditions: HEK293 splicing luciferase reporter, 24 h, higher = more signal, called active from +8 up or from −8 down. (In general: Reporter assays use an easily measured gene product as a stand-in for the process of interest.)

Experiment [5] addresses Fibroblast growth factor 10 (Homo sapiens) (UniProt O15520). The experiment in a line: compounds binding fibroblast growth factor 10 – biochemical, small-molecule microarray, 635 nm fluorescence, primary screen (AID 1102). As to conditions: FGF10 binding, fluorescence 635 nm, higher = more signal.
Experiment [6] concerns glycogen synthase kinase-3 (GSK3A per assay name; protocol says GSK3B). The experiment in a line: compounds binding glycogen synthase kinase-3 – biochemical, small-molecule microarray, 635 nm fluorescence, GSK3A, primary screen (AID 1103). Further: the record names both GSK3A and GSK3B. As to conditions: fluorescence 635 nm, higher = more signal.
The target of experiment [7] is Epidermal growth factor receptor (Homo sapiens) (UniProt P00533). The experiment in a line: compounds binding epidermal growth factor receptor – biochemical, small-molecule microarray, 635 nm fluorescence, primary screen (AID 1104).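 Further: score merges 667 nm emission intensity with spot signal to noise over triplicate slides.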 As to conditions: EGFR binding, higher = more signal.
Epidermal growth factor receptor (Homo sapiens), sequence (P00533 whole entry, looked up): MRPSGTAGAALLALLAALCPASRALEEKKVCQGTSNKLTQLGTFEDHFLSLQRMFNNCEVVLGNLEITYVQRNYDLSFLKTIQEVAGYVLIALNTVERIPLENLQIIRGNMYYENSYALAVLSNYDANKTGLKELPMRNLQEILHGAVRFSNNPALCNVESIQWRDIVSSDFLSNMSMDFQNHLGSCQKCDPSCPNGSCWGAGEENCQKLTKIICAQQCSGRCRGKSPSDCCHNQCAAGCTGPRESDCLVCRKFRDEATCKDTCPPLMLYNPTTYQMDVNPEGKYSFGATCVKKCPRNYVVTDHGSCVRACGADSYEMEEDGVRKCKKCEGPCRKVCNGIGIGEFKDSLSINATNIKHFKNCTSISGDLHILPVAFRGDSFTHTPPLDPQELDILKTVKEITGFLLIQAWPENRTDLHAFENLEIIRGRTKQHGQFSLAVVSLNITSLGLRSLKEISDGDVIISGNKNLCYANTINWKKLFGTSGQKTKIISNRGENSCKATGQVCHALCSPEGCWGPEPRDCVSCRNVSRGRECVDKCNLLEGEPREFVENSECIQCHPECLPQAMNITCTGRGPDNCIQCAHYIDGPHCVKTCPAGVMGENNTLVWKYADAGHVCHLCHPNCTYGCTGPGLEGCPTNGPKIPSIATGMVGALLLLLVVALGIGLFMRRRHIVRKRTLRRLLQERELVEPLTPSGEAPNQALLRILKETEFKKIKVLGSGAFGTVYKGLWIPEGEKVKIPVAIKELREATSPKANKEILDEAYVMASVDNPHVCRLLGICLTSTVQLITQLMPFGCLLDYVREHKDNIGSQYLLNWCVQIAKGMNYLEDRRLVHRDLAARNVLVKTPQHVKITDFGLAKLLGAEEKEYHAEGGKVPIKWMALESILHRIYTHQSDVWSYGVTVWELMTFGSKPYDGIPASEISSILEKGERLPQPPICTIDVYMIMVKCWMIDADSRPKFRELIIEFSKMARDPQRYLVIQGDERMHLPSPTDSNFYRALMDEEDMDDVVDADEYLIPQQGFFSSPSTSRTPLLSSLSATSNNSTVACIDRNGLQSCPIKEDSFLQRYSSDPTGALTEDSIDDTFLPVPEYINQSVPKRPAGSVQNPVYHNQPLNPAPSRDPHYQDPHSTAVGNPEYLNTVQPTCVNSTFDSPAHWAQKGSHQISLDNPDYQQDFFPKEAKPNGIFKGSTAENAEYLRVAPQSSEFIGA
For experiment [8], the target named is Follistatin-related protein 3 (Homo sapiens) (UniProt O95633). The experiment in a line: compounds binding follistatin-related protein 3 – biochemical, small-molecule microarray, 635 nm fluorescence, primary screen (AID 1105).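 Further: score merges emission near 667 nm and signal to noise per printed spot across three slides.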 As to conditions: FSTL3 binding, higher = more signal.
Follistatin-related protein 3 (Homo sapiens), sequence (O95633 whole entry, looked up): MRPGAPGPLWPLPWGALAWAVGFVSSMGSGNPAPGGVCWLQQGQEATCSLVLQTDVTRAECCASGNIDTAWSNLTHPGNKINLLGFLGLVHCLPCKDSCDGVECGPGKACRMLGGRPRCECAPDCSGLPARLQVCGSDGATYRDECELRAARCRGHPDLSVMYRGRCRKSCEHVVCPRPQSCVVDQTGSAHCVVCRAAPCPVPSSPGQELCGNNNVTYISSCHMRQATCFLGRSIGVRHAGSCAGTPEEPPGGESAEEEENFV
Experiment [9] deals with Dickkopf-related protein 1 (Homo sapiens) (UniProt O94907). The experiment in a line: small molecules binding DKK1 protein – biochemical, small-molecule microarray, 635 nm fluorescence scan, primary screen (AID 1106).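 Further: score merges emission near 667 nm with signal to noise over three replicate slides.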 As to conditions: higher = more signal.
Dickkopf-related protein 1 (Homo sapiens), sequence (O94907 whole entry, looked up): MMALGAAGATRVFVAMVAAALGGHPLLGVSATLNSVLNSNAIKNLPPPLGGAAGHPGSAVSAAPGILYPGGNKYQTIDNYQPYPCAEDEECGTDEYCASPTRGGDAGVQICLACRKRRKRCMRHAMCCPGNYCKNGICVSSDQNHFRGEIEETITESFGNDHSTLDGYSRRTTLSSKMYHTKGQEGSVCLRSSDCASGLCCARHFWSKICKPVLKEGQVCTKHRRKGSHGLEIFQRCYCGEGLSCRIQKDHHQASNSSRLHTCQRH
Experiment [10] has as its system Inhibin beta A chain (activin A). The experiment in a line: small molecules binding activin A – biochemical, small-molecule microarray, 635 nm fluorescence scan, primary screen (AID 1107).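 Further: mouse activin A protein probed at 4.33 µg/mL on printed slides; score merges bound-protein fluorescence near 667 nm with spot signal-to-noise.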 As to conditions: INHBA, higher = more signal.
In experiment [11] the test system is Human papillomavirus type 1a protein E7 (residues 44-93). The experiment in a line: small molecules binding HPV E7 44-93 – biochemical, small-molecule microarray, residues 44-93, 635 nm fluorescence, primary screen (AID 1108).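 Further: E7 fragment applied at 1 µg/mL in TBST for 1 h at 4 C; score combines spot fluorescence with its signal to noise ratio.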 As to conditions: fluorescence 635 nm, higher = more signal.
Experiment [12] is described as follows: hepatitis C replication reporter changes, two-sided – Huh7 cells, luciferase reporter, HCV replication inhibitor project, primary screen (AID 1109).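 Further: huh7 hepatoma cells harbouring a luciferase neomycin HCV replicon reporter; luciferase luminescence as measure of HCV replicon replication; test concentration not given here.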 As to conditions: Huh7 HCV replicon luciferase reporter, 48 h; higher = more signal.
The target in experiment [13] is Left-right determination factor 2 (Homo sapiens) (UniProt O00292). The experiment in a line: small molecules binding LEFTY2 protein – biochemical, small-molecule microarray, 635 nm fluorescence scan, primary screen (AID 1110). As to conditions: higher = more signal.
Left-right determination factor 2 (Homo sapiens), sequence (O00292 whole entry, looked up): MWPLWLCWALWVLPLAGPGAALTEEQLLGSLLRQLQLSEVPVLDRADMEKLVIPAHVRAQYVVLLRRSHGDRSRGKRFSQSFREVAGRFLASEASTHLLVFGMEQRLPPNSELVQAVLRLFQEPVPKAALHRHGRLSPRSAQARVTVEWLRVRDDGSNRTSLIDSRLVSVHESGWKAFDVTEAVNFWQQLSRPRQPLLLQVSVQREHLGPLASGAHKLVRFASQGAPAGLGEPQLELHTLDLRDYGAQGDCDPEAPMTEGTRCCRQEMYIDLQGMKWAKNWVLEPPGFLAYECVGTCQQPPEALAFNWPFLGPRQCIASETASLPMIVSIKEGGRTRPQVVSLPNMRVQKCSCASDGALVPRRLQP
Experiment [14] has as its target Calmodulin-1 (Homo sapiens) (UniProt P0DP23). The experiment in a line: small molecules binding calmodulin-1 with EGTA – biochemical, small-molecule microarray, Cy5-labelled CALM1, profiling panel (AID 1111).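 Further: labelled calmodulin applied in Tris saline Tween buffer holding calcium plus EGTA and DTT.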 As to conditions: Cy5-CALM1 binding fluorescence, higher = more signal.
Experiment [15] shares this target. The experiment in a line: small molecules binding Ca-loaded calmodulin-1 – biochemical, small-molecule microarray, Cy5-labelled CALM1, plus calcium, artefact control for SMM control-protein annotation, profiling panel (AID 1112).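 Further: score merges spot fluorescence with signal to noise from triplicate slides.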 As to conditions: Cy5-CALM1 binding fluorescence, higher = more signal.
Experiment [16] can be described thus: probe aWnt5a binding to arrayed compounds – biochemical, biotinylated probe, 635/667 nm fluorescence, primary screen (AID 1113).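 Further: score merges 667 nm fluorescence intensity with signal-to-noise per printed feature.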 As to conditions: small-molecule microarray, higher = more signal.
Experiment [17] is described as follows: probe aShh binding to arrayed compounds – biochemical, biotinylated probe, 635/667 nm fluorescence, primary screen (AID 1114).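 Further: probe is biotin-labelled aShh protein from a stem cell growth factor screen; measures binding of labelled protein to compounds printed on the slide; score merges feature fluorescence at 667 nm with signal-to-noise.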 As to conditions: small-molecule microarray, higher = more signal.
Experiment [18] can be described thus: probe aNog binding to arrayed compounds – biochemical, biotinylated probe, 635/667 nm fluorescence, primary screen (AID 1115).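 Further: probe is biotinylated aNog protein used at 0.15 µg/mL for 1 h at 4 C; z-score combines 667 nm fluorescence of each spot with its signal to noise.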 As to conditions: small-molecule microarray, higher = more signal.
Experiment [19] concerns the target Torsin-1A-interacting protein 1 (Homo sapiens) (UniProt Q5JTV8). The experiment in a line: compound microarray binding of lysate hLAP1 – cell lysate, small-molecule microarray, COS7 lysate, 635/667 nm fluorescence, primary screen (AID 1116). As to conditions: 635 nm fluorescence, higher = more signal.
The target of experiment [20] is Alpha-bungarotoxin (Bungarus multicinctus) (UniProt P60615). The experiment in a line: compounds binding labelled alpha-BTX control protein – biochemical, small-molecule microarray, Alexa647 label, 635/667 nm fluorescence, artefact control for SMM control protein annotation, profiling panel (AID 1117). As to conditions: alpha-BTX-A647 binding fluorescence, higher = more signal.
Alpha-bungarotoxin (Bungarus multicinctus), sequence (P60615 whole entry, looked up): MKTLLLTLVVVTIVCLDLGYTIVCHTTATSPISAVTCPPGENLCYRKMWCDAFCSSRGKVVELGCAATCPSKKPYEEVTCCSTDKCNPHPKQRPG

Torsin-1A-interacting protein 1 (Homo sapiens), sequence (Q5JTV8 whole entry, looked up): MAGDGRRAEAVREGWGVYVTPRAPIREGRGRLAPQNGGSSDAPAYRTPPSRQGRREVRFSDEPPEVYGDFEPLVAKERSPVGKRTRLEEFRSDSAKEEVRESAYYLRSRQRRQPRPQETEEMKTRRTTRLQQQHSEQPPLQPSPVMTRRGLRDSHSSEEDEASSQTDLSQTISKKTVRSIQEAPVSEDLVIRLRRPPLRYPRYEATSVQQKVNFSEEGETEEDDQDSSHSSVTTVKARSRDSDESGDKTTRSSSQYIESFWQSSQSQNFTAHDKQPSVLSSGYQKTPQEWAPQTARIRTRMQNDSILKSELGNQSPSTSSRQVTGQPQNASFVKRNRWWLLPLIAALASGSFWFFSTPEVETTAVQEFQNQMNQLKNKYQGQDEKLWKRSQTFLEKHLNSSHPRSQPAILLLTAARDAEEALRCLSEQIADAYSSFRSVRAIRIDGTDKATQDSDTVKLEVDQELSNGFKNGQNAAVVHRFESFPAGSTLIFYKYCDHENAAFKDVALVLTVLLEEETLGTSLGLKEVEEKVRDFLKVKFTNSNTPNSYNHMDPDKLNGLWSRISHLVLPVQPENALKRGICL
Fibroblast growth factor 10 (Homo sapiens), sequence (O15520 whole entry, looked up): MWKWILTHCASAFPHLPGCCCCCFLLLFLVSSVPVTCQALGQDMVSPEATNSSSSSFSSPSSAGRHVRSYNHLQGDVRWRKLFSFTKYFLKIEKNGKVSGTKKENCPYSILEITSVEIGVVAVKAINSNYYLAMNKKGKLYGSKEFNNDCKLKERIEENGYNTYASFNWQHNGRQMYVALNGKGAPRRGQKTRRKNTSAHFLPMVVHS

For `O=C(NCCN1CCOCC1)[C@@H]1c2ccccc2C(=O)N(Cc2ccccc2)[C@H]1c1ccc(CO)cc1`, the composite z-score in [1] was 0.84; in [2], -0.117; in experiment [3], 0.82; in experiment [5] it was -0.765; in experiment [6], -1.13; in experiment [7], -1.81. Also, the composite z-score in [8] is -0.481; in experiment [9] it was -0.667; in experiment [10], 0.269; in [11] it was -0.639; in experiment [13] it was -1.45; in experiment [14] it was 0.446. Moreover, the composite z-score in [15] was -1; in experiment [16], -0.219; in experiment [17], 0.214; in [18] it was -0.224; in experiment [19], -1.47; in experiment [20], -1.06. Moreover, the figures for the z-score in experiment [4] and in experiment [12] were -0.316 (inactive) and -0.887, respectively.

Consider `C=CCC(OC(C)=O)[C@@H]1[C@@H](N(Cc2ccc(-c3cccc(C(F)(F)F)c3)o2)C(=O)c2cccc3ccccc23)c2cc(OCCCO)ccc2N1C(=O)Cc1ccc(OC)cc1` (stereo not given in full), for which the composite z-score is 0.727 in [1]; -0.291 in experiment [2]; 0.107 in [3]; 0.0525 in [5]; -1.13 in experiment [6]; -0.198 in [7]. In addition, the composite z-score in experiment [8] was 0.495; in experiment [9] it was -0.141; in [10] it was 1.08; in experiment [11], 0.328; in experiment [13], -0.391; in experiment [14] it was -0.534. In addition, the composite z-score in [15] is -0.738; in experiment [16] it was -0.208; in [17], 0.167; in experiment [18], -0.083; in experiment [19] it was 0.0368; in experiment [20], -0.0191. Further, the z-score in [4] was -0.57 (inactive); in experiment [12], -0.72.

With `C=C(C)[C@@H]1CC=C(C(O)C2C=CC3C(=O)N(c4ccccc4)C(=O)C3N2Nc2ccc(C#N)cc2)CC1` (stereo not given in full), the composite z-score in experiment [1] was found to be 1.31; in experiment [2] it was 0.327; in experiment [3] it was 1.15; in experiment [5] it was 0.997; in [6] it was 1.31; in [7], 0.628. The composite z-score was 1.34 in [8]; -0.0273 in experiment [9]; 0.749 in [10]; 1.47 in [11]; 0.0506 in experiment [13]; 1.75 in experiment [14]. In addition, the composite z-score is 0.424 in [15]; -0.0431 in experiment [16]; 0.0469 in experiment [17]; 1.5 in experiment [18]; -0.243 in [19]; 1.92 in [20]. Further, the z-score is 0.857 (inactive) in [4] and -0.768 in [12].

Regarding `COC(=O)C(CC#Cc1ccc2c(c1)[C@]1(C(=O)N2)[C@H](C(=O)Nc2nc3ccccc3s2)[C@H]2C(=O)O[C@H](c3ccccc3)[C@H](c3ccccc3)N2[C@@H]1c1ccc(OCCO)cc1)C(=O)OC`, the composite z-score in experiment [1] stood at 0.912; in experiment [2], 0.277; in experiment [3], 0.575; in experiment [5], 1.15; in [6], 1.21; in experiment [7], 0.468. The composite z-score in experiment [8] came to 1.19; in [9] it was 0.344; in experiment [10], 0.519; in experiment [11], 1.39; in [13], 0.768; in experiment [14], 1.52. Moreover, the composite z-score amounted to 0.326 in experiment [15]; 0.189 in [16]; 0.427 in experiment [17]; 1 in experiment [18]; 2.02 in experiment [19]; 1.62 in experiment [20]. For the same compound, the z-score was -1.25 (inactive) in [4] and -1.85 in [12].

In the case of `CCCC=C(CCC)[C@@H](NS(=O)(=O)c1cccc2cccnc12)c1ccc(-c2ccccc2)cc1`, the composite z-score in experiment [1] stood at 0.757; in experiment [2], 0.939; in [3], 0.75; in [5] it was 1; in [6] it was 1.32; in experiment [7], 0.355. The composite z-score in experiment [8] was 0.909; in [9] it was -0.345; in experiment [10], -0.278; in [11], 1.39; in experiment [13], 0.601; in experiment [14], 1.62. For the same compound, the composite z-score in experiment [15] is 0.841; in [16] it was 0.183; in experiment [17], 0.432; in experiment [18], -0.779; in experiment [19], 0.765; in experiment [20], 1.08. For the same compound, the z-score in [4] was -0.301 (inactive); in experiment [12], -0.0261.

As for `O=C(NCC(O)CO)[C@@]1(CCS(=O)(=O)c2ccccc2)COC(c2ccc(OCCCO)cc2)=N1` (stereo not given in full), the composite z-score in experiment [1] was 1.13; in experiment [2], 1.07; in [3], 1.16; in [5] it was 0.655; in experiment [6], -0.454; in experiment [7], -0.375. The composite z-score is -0.199 in experiment [8]; -0.522 in experiment [9]; 0.877 in experiment [10]; 1.38 in experiment [11]; -0.412 in experiment [13]; 1.25 in [14]. The composite z-score in [15] was determined as 1.09; in experiment [16], 0.0944; in experiment [17], 0.385; in experiment [18], 1.81; in experiment [19], 2.48; in experiment [20] it was 2.58. Besides, the z-score is 0.475 (inactive) in experiment [4] and -0.119 in experiment [12].
